Results on six compounds are retold here after PubChem BioAssay (Tox21).

The structures appear in SMILES notation. Inconclusive results are not listed. Activity calls are given as the source filed them. Unless noted, calls follow the shape of the dose curve; as a rule, active = well fitted curve in the direction sought with a large enough effect in the repeat runs; inconclusive = weak or mixed curves; inactive = no such curve, though single readings can be large; an effect the other way counts as inactive or inconclusive.

In assay [1] the target is Estrogen receptor beta (Homo sapiens) (UniProt Q92731). Briefly: qHTS assay to identify small molecule antagonists of the estrogen receptor beta (ER-beta) signaling pathway (AID 1259378; active = well fitted inhibition curve with a large enough effect in the signal ratio in the repeat runs, not every such curve was filed as active; the % refers to the signal ratio; also: potency is read from the fitted curve at half-maximal effect). An outline of the steps: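 Antagonist mode: compounds added to beta-lactamase reporter HEK293T ER-beta-UAS cells stimulated with E2 (1nM final), 16 hr at 37C. LiveBLAzer B/G FRET substrate, 2 hours room temperature, fluorescence read-out.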
Chain of Estrogen receptor beta (Homo sapiens) (Q92731 whole entry, looked up): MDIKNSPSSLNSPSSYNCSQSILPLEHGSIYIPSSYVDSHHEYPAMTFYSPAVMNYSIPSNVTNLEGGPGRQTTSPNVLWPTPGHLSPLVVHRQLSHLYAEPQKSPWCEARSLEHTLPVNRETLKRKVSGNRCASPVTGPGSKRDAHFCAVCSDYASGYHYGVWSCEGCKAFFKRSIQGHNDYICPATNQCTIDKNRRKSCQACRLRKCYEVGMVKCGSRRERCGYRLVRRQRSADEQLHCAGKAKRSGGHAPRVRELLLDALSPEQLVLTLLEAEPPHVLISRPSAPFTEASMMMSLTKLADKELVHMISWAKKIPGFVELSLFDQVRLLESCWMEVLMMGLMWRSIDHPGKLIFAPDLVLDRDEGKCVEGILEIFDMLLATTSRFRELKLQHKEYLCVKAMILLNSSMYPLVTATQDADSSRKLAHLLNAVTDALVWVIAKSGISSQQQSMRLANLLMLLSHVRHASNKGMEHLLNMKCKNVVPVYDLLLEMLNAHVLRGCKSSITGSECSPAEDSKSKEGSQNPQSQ
In general terms: Quantitative high-throughput screening tests each substance at several concentrations.

Assay [2] is described as follows: qHTS assay to identify small molecule agonists of the androgen receptor (AR) signaling pathway in the presence of an antagonist - cell viability counter screen (AID 1259379). Also: nearly all actives have a fitted effect of over 25% in size. Also: potency is read from the fitted curve at half-maximal effect. An outline of the steps:
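MDA-kb2 human breast carcinoma cells (stable MMTV-luciferase, AR/GR responsive) were seeded 3,000 cells/well, pre-incubated 5 hr at 37C without CO2, then given 3.0uM nilutamide and compounds at 15 concentrations for 16 hr. Viability was read by CellTiter-Fluor fluorescence.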

Assay [3] can be described thus: qHTS assay to identify small molecule agonists of the estrogen receptor beta (ER-beta) signaling pathway - cell viability counter screen (AID 1259380). Also: nearly all actives have a fitted effect of over 30% in size. The method in brief:
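ER-beta-UAS-bla HEK293T cells in medium with 2% charcoal-stripped FBS were preincubated 6 hr at 37C, dosed with compound in DMSO for 16 hr, then after the bla read, CellTiter-Glo was added for 30 min at room temperature; luminescence recorded.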

Assay [4] concerns the target Androgen receptor (Homo sapiens) (UniProt P10275). The experiment in a line: qHTS assay to identify small molecule agonists of the androgen receptor (AR) signaling pathway in the presence of an antagonist (AID 1259381; calls by dose curve; also: nearly all actives have a fitted effect of over 15% in size). The method in brief: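 MDA-kb2 human breast carcinoma cells carrying an MMTV-luciferase reporter (AR- and GR-responsive) were treated with compounds at 15 concentrations plus 3.0uM final nilutamide for 16hr at 37C without CO2; luminescence was read after ONE-Glo addition.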

Assay [5] can be described thus: qHTS assay to identify small molecule antagonists of the estrogen receptor beta (ER-beta) signaling pathway - cell viability counter screen (AID 1259382).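 Also: HEK293T cells carrying ER-beta-UAS-bla reporter stimulated with estradiol; series mostly up to about 92 µM; nearly all actives have a fitted effect of over 55% in size.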 The method in brief:
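ER-beta-UAS-bla HEK293T cells (2,000/well, 2% charcoal-stripped FBS) were pre-incubated 6 hr at 37C, then given compound plus 1nM final 17-beta-estradiol for 16 hr. Viability was read in the same wells by CellTiter-Glo luminescence after 30 min at room temperature.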

Assay [6] addresses Estrogen receptor (Homo sapiens) (UniProt P03372). Briefly: qHTS assay to identify small molecule agonists of the estrogen receptor alpha (ER-alpha) signaling pathway in the presence of an antagonist (AID 1259383; calls by dose curve; also: top concentration of the series differs between compounds; nearly all actives have a fitted effect of over 15% in size). The method in brief:
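VM7Luc4E2 cells (endogenous full-length ER-alpha, 4×ERE-luciferase) were precultured 5 days in phenol red-free medium with 10% charcoal-stripped FBS, given 10.0nM ICI-182,780 (final), then treated with compounds at 15 concentrations for 22hr at 37C; luminescence read with ONE-Glo.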

The nature of assay [7]: qHTS assay to identify small molecule agonists or antagonists of the thyroid stimulating hormone receptor (TSHR) signaling pathway - wild type cell line counter screen (AID 1259384; calls by dose curve). An outline of the steps:
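Counter screen in untransfected Hek293: compounds (15-point titration, triplicate) plus phosphodiesterase inhibitor Ro20-1724 added after 18 h plating; 30 min RT. Intracellular cAMP via competitive d2/cryptate immunoassay, 1 h incubation.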

The target in assay [8] is Thyrotropin receptor (Homo sapiens) (UniProt P16473). The experiment in a line: qHTS assay to identify small molecule antagonists of the thyroid stimulating hormone receptor (TSHR) signaling pathway (AID 1259385; calls by dose curve; also: nearly all actives have a fitted effect of over 20% in size). An outline of the steps: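 Antagonist mode: compound-treated TSHR-expressing HEK293 cells were stimulated with 1.5 ng/mL TSH (final) in presence of Ro20-1724 for 30 min at RT. HTRF cAMP detection after 1 h; each compound tested at 15 concentrations, triplicate.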
Chain of Thyrotropin receptor (Homo sapiens) (P16473 whole entry, looked up): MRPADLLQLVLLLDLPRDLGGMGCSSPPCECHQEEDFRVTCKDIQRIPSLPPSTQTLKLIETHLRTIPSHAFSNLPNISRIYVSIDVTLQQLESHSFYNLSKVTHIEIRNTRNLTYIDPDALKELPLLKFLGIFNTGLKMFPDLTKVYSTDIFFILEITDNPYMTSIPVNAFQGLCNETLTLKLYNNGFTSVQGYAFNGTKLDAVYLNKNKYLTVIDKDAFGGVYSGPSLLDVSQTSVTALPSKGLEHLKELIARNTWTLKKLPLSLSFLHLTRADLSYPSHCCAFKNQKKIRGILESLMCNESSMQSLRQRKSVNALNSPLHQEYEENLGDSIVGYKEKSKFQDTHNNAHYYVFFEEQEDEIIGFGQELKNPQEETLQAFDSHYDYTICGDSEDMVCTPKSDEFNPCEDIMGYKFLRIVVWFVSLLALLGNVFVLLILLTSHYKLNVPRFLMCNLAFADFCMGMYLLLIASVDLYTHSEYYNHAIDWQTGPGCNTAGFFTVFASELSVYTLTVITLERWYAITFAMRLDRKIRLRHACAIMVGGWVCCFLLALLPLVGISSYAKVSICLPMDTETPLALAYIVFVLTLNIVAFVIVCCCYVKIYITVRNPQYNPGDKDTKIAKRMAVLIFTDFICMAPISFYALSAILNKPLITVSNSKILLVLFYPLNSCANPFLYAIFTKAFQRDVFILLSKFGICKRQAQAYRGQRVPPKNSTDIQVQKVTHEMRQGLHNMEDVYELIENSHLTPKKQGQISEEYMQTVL

The nature of assay [9]: qHTS assay to identify small molecule agonists of the estrogen receptor alpha (ER-alpha) signaling pathway in the presence of an antagonist - cell viability counter screen (AID 1259386).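 Also: cells exposed to compounds for 22 h at 37 °C before the viability read; nearly all actives have a fitted effect of over 30% in size.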 Also: potency is read from the fitted curve at half-maximal effect. The method in brief:
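VM7Luc4E2 cells (endogenous full-length ER-alpha, 4×ERE-luciferase) were held 5 days in phenol red-free medium with 10% charcoal-stripped FBS, plated, then given 10.0nM ICI-182,780 and compounds at 15 concentrations for 22hr at 37C; viability read by CellTiter-Fluor fluorescence.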

For assay [10], the target named is Progesterone receptor (Homo sapiens) (UniProt P06401). The experiment in a line: qHTS assay to identify small molecule agonists of the progesterone receptor (PR) signaling pathway (AID 1346784; calls by dose curve; also: nearly all actives have a fitted effect of over 30% in size). An outline of the steps: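 PR-UAS-bla HEK 293T cells (beta-lactamase reporter under UAS) in 2% charcoal-stripped FBS, dosed with 23 nL compound after 6 hr, incubated 16hr at 37C. LiveBLAzer B/G FRET substrate added, fluorescence read after 2 hours.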
Chain of Progesterone receptor (Homo sapiens) (P06401 whole entry, looked up): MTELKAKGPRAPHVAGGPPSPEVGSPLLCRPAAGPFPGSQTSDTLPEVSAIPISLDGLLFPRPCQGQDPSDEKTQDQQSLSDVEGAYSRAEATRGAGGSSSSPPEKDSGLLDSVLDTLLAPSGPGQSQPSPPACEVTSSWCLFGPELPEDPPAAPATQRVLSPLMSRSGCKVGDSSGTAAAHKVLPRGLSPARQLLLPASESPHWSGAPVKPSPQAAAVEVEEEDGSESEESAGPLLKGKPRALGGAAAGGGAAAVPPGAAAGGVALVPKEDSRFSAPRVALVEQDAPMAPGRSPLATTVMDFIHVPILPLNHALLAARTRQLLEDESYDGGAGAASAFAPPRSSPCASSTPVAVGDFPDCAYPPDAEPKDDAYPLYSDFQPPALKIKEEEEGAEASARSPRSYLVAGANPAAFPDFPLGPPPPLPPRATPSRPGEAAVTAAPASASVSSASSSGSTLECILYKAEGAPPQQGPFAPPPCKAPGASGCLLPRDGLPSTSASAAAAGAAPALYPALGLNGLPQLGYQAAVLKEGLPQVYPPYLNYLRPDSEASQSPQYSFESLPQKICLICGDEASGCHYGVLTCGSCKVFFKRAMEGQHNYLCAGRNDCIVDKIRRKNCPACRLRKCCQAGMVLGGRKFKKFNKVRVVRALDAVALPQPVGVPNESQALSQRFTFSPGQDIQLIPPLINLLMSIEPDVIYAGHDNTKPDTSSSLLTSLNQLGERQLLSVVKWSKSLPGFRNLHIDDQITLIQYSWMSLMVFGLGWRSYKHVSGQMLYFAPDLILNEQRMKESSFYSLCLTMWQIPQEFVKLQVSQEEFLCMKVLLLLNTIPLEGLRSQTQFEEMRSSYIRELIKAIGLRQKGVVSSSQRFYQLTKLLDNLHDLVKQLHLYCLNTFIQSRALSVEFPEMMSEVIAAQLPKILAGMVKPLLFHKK

The nature of assay [11]: qHTS assay to identify small molecule antagonists of the progesterone receptor (PR) signaling pathway - cell viability counter screen (AID 1346798). Also: nearly all actives have a fitted effect of over 50% in size. Also: potency is read from the fitted curve at half-maximal effect. An outline of the steps: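 PR-UAS-bla HEK293T cells, 3,000/well in 2% charcoal-stripped FBS medium, dosed with compounds plus R5020 agonist and incubated 16 h at 37C. Viability then measured in the same wells by CellTiter-Glo luminescence after 30 min at RT.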

Assay [12] in a line: qHTS assay to identify small molecule agonists of the progesterone receptor (PR) signaling pathway - cell viability counter screen (AID 1346799; calls by dose curve; also: nearly all actives have a fitted effect of over 45% in size). An outline of the steps: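 Counter screen in the PR-UAS-bla HEK293T wells (2% charcoal-stripped FBS, 16 h compound exposure at 37 C) after the bla read. CellTiter-Glo added, 30 min at room temperature, luminescence read as cell viability.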

Assay [13] can be described thus: qHTS assay to identify small molecule antagonists of the TGF-beta/Smad signaling pathway - cell viability counter screen (AID 1346824). Also: nearly all actives have a fitted effect of over 50% in size. The method in brief:
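Cytotoxicity counter-screen run in the same wells as the beta-lactamase Smad reporter read: CellTiter-Glo luminescence after 30 min at room temperature. HEK 293T SBE-bla cells had 5 hr compound exposure at 37 C with TGF-beta1 (0.25 ng/mL stock).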

The nature of assay [14]: qHTS assay to identify small molecule agonists of the TGF-beta/Smad signaling pathway - cell viability counter screen (AID 1346829). Also: top concentration of the series differs between compounds; nearly all actives have a fitted effect of over 45% in size. The method in brief: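 Cytotoxicity counter screen: CellTiter-Glo luminescence (30 min, room temperature) measured in the SBE-bla HEK 293T reporter wells after 5 hr compound treatment at 37 C and the 2 hr substrate step.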
Assay [15] is described as follows: qHTS assay to identify small molecule agonists of the TGF-beta/Smad signaling pathway (AID 1346859; active = well fitted activation curve with a large enough effect in the signal ratio in the repeat runs, not every such curve was filed as active; the % refers to the signal ratio; also: series mostly up to about 77 µM). An outline of the steps: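 SBE-bla HEK293T cells plated overnight, then compound exposure for 5 h at 37 C. Beta-lactamase reporter read with LiveBLAzer B/G FRET substrate after 2 h at room temperature, fluorescence at 405 nm excitation, 460/530 nm emission.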
In assay [16] the target is Thyrotropin-releasing hormone receptor (Homo sapiens) (UniProt P34981). Briefly: qHTS assay to identify small molecule antagonists of the thyrotropin-releasing hormone receptor (TRHR) signaling pathway (AID 1346877; active = well fitted inhibition curve with a large enough effect in the repeat runs, not every such curve was filed as active; also: series mostly up to about 51 µM). The method in brief:
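TRHR-expressing HEK293 cells were seeded, cultured 18 h at 37 °C, then loaded with calcium dye for 2 h. Compounds were pre-incubated 5 min at room temperature before 1 nM TRH (final) was added, and kinetic fluorescence was recorded for 3 min.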

Assay [17] shares this target. Briefly: qHTS assay to identify small molecule agonists of the thyrotropin-releasing hormone receptor (TRHR) signaling pathway (AID 1346891; calls by dose curve; also: series mostly up to about 58 µM). The method in brief:
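HEK293 cells expressing TRHR plated 18 h at 37 C/5% CO2, calcium dye-loaded 2 h at 37 C, then compound added (agonist mode); kinetic calcium fluorescence read 3 min at 1 s intervals; 15 concentrations in triplicate.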

A short description of assay [18]: Human pregnane X receptor (PXR) small molecule agonists, qHTS cell viability counter screen (AID 1346977). Also: nearly all actives have a fitted effect of over 50% in size. Also: potency is read from the fitted curve at half-maximal effect. An outline of the steps:
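PXR-Luc HepG2 cells (2,000/well, 5% charcoal-stripped FBS) preincubated 5 hr, then exposed to compounds 24 hr at 37 C. Viability read in the same wells by CellTiter-Fluor fluorescence, reagent added at 23 hr, 1 hr incubation.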

Assay [19] can be described thus: Caspase-3/7 induction in HepG2 cells by small molecules, qHTS assay (AID 1346978). Also: nearly all actives have a fitted effect of over 15% in size. An outline of the steps:
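Caspase-3/7 induction was measured by Caspase-Glo 3/7 luminescence (30 min, room temperature) after a 17 hr compound exposure of wild-type HepG2 cells seeded at 2,000 per well and pre-incubated 5 hr.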

Assay [20] concerns the target Progesterone receptor (Homo sapiens) (UniProt P06401). Briefly: qHTS assay to identify small molecule antagonists of the progesterone receptor (PR) signaling pathway (AID 1346795; active = well fitted inhibition curve with a large enough effect in the signal ratio in the repeat runs, not every such curve was filed as active; the % refers to the signal ratio). An outline of the steps:
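PR-UAS-bla HEK293T cells with beta-lactamase reporter under UAS control, in 2% charcoal-stripped FBS, treated with compounds plus 1 nM promegestone (R5020, final) for 16 hr at 37C. Read-out: FRET beta-lactamase substrate fluorescence after 2 hr at room temperature.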

Chain of Androgen receptor (Homo sapiens) (P10275 whole entry, looked up): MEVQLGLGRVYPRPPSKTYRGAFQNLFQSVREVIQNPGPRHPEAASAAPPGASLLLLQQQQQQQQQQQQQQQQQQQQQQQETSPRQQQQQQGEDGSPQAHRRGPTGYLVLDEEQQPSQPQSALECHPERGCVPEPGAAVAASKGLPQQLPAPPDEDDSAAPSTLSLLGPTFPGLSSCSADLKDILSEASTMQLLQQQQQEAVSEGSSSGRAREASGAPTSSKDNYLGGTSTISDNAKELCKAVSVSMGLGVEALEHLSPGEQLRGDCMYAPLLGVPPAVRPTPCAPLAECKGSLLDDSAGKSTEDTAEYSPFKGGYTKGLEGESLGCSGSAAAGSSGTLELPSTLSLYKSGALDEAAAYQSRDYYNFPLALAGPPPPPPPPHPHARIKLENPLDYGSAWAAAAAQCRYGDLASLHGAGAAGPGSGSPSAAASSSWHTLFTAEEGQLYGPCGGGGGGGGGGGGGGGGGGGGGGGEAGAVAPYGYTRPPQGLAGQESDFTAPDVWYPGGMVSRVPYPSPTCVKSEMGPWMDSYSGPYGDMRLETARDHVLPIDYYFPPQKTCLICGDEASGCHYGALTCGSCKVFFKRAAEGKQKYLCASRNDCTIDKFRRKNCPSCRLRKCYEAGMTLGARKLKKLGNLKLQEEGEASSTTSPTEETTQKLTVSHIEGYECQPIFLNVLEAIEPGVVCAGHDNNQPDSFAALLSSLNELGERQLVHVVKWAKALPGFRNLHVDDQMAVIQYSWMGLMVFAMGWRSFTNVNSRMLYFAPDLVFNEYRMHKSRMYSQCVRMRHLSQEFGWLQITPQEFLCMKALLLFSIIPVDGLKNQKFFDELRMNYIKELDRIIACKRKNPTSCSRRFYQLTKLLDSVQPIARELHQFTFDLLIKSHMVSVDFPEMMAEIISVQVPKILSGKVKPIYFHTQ
Chain of Estrogen receptor (Homo sapiens) (P03372 whole entry, looked up): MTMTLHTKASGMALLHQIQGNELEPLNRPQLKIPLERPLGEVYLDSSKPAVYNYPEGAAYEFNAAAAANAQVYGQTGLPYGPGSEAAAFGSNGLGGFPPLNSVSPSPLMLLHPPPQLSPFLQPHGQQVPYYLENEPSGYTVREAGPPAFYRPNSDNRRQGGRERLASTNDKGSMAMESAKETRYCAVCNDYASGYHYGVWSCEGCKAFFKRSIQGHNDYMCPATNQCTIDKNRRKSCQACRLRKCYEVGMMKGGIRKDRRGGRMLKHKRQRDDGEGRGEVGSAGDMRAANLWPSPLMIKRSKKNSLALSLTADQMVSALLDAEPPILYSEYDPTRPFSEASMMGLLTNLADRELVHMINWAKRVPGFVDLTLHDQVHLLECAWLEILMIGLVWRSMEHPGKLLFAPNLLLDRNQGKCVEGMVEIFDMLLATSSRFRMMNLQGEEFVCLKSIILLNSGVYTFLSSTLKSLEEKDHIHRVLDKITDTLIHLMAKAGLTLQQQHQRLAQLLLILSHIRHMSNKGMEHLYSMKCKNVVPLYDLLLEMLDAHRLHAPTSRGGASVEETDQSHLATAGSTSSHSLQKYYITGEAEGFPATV
Chain of Thyrotropin-releasing hormone receptor (Homo sapiens) (P34981 whole entry, looked up): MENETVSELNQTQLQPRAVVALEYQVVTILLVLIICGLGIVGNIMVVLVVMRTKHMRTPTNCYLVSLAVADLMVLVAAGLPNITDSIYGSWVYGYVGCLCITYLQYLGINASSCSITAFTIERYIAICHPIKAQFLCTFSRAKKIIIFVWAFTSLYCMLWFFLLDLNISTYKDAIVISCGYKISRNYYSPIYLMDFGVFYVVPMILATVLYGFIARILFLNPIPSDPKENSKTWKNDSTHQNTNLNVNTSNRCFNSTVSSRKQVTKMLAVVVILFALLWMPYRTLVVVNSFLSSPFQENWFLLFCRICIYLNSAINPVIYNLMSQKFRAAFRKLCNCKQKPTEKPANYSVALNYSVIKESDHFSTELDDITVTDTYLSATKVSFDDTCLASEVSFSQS

In the case of `O=C(CCl)Nc1ccccc1`, the Potency in [1] was 27.3 µM (active); in assay [2], 61.1 µM (active); in [9], 68.6 µM (active); in [11] it was 19.3 µM (active); in [18] it was 61.1 µM (active). The Potency result in assay [3], in assay [4], in assay [5], in assay [6], in assay [8] and in assay [10] was “inactive” throughout. The Potency entry in assay [12], in [13], in assay [14], in assay [16], in assay [17] and in [19] was “inactive” in each case. Also, the compound was classed as inactive in [7] and in [15].

As for `ClCCN1CCOCC1`, the Potency entry in assay [1], in assay [2], in assay [3], in [5], in assay [6] and in assay [8] was “inactive” each time. In addition, the Potency result in assay [9], in [10], in assay [20], in assay [11], in assay [12] and in [13] was “inactive” each time. The Potency entry in assay [14], in assay [17], in assay [18] and in [19] was “inactive” throughout. For the same compound, the compound was classed as inactive in assay [7] and in assay [15].

As for `Cc1ccc(CCl)cc1`, the Potency result in assay [1], in [2], in [3], in assay [4], in [5] and in assay [6] was “inactive” in each case. The Potency result in assay [8], in assay [9], in assay [10], in assay [11], in assay [13] and in assay [14] was “inactive” each time. Moreover, the Potency result in assay [18] and in [19] was “inactive” each time. Moreover, the compound was called inactive in assay [7] and in assay [15].

Take `COc1cccc2c1C(=O)c1c(O)c3c(c(O)c1C2=O)C[C@@](O)(C(=O)CO)CC3OC1CC(N2CCOC(OC)C2)C(O)C(C)O1` (some centres not stated): the Potency is 0.168 µM (active) in [1]; 13.3 µM (active) in assay [2]; 10.6 µM (active) in assay [9]; 0.266 µM (active) in [11]; 0.168 µM (active) in [18]. Besides, the Potency entry in assay [3], in [4], in assay [5], in assay [6], in assay [13] and in assay [14] was “inactive” in each case. Besides, in assay [7], the compound was called inactive.

As for `N#Cc1ccccc1Cl`, the Potency entry in assay [1], in assay [2], in assay [3], in assay [5], in [8] and in assay [9] was “inactive” in each case. The Potency entry in assay [10], in assay [20], in assay [11], in assay [12], in assay [13] and in [14] was “inactive” throughout. Moreover, the Potency entry in assay [16], in assay [17], in assay [18] and in assay [19] was “inactive” throughout. The outcome in assay [7] and in assay [15] was inactive.

Consider `Fc1cccc(Cl)c1CCl`, for which the Potency result in assay [1], in assay [2], in assay [3], in [5], in [6] and in assay [8] was “inactive” in each case. Further, the Potency result in assay [9], in [10], in [20], in assay [11], in assay [12] and in [13] was “inactive” in each case. The Potency entry in assay [14], in [16], in assay [17], in assay [18] and in assay [19] was “inactive” throughout. The call in [7] and in assay [15] was inactive.
